# In publication PMC7862700, “An all-to-all approach to the identification of sequence-specific readers for epigenetic DNA modifications on cytosine”:
# What was measured:
# Test in all cases: DAPPL (digital affinity profiling via proximity ligation, sequencing); 10 mM Tris-HCl pH 7.5, 50 mM NaCl, 1 mM DTT, 4% glycerol, room temperature, 30 min; GST-TFs on glutathione beads, 16-mer random dsDNA library, 0.1% formaldehyde crosslink after washing; high values mean tight binding
# [1] = biological target: T1, FLI1 (Homo sapiens, UniProt Q01543 1-452); conditions: protein: recombinant; tags: N-terminal GST; dsDNA, one strand shown
# T1 sequence: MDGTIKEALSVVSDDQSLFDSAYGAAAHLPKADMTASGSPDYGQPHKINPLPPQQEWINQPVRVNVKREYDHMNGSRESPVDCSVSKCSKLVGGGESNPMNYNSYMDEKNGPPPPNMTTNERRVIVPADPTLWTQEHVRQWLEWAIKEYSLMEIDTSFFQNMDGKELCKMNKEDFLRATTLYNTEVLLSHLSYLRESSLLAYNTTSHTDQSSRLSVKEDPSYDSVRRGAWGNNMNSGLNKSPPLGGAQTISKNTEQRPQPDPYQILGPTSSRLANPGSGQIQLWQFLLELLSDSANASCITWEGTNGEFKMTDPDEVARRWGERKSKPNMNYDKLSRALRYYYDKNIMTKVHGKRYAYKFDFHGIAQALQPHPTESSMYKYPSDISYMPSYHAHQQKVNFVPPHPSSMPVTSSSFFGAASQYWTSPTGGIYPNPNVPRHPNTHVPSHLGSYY
# Procedure, shortened: (§1)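 Binding signal is each hexamer's read frequency for a factor divided by its frequency in the tag-only sample. The factors were GST-fused human transcription factors from yeast, captured on glutathione beads, DNA-barcoded and pooled with that sample. Pools were incubated with 200 nmole of a random double-stranded 16-mer DNA library in Tris/NaCl/DTT/glycerol buffer at room temperature for 30 min, then washed, crosslinked with 0.1% formaldehyde, proximity-ligated with BsaI/T4 ligase (1 h, 37 °C), PCR-amplified and sequenced on an Illumina NextSeq500.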
# [2] = biological target: T2, ELK1 (Homo sapiens, UniProt P19419 1-428); conditions: protein: recombinant; tags: N-terminal GST; dsDNA, one strand shown
# T2 sequence: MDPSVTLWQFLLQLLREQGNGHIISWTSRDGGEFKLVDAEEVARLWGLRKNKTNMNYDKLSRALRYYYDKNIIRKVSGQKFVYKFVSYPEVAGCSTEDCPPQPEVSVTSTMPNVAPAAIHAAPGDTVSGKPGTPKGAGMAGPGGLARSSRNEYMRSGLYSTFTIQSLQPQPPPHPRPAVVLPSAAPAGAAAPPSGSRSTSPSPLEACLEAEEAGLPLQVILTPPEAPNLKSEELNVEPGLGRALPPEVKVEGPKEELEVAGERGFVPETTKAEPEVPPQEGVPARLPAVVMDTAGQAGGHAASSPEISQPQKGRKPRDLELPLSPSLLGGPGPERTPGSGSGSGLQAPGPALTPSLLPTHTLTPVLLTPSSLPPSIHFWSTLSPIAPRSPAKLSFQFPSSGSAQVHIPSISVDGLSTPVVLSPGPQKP
# Procedure, shortened: as §1
# [3] = biological target: T3, GABPA (Homo sapiens, UniProt Q06546 1-454); conditions: protein: recombinant; tags: N-terminal GST; dsDNA, one strand shown
# T3 sequence: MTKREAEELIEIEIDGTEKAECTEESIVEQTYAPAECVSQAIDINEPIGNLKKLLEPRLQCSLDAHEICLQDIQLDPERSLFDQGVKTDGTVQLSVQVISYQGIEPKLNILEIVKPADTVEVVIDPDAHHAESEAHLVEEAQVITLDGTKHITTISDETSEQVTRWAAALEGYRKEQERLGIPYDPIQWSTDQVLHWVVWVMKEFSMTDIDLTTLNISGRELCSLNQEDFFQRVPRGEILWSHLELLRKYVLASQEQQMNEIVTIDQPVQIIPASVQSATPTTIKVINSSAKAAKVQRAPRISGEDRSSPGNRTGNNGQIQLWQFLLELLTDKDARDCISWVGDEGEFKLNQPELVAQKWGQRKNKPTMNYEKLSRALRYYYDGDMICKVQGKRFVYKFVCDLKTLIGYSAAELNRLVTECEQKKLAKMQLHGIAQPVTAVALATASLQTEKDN
# Procedure, shortened: as §1
# [4] = biological target: T4, ERG (Homo sapiens, UniProt P11308 1-479); conditions: protein: recombinant; tags: N-terminal GST; dsDNA, one strand shown
# T4 sequence: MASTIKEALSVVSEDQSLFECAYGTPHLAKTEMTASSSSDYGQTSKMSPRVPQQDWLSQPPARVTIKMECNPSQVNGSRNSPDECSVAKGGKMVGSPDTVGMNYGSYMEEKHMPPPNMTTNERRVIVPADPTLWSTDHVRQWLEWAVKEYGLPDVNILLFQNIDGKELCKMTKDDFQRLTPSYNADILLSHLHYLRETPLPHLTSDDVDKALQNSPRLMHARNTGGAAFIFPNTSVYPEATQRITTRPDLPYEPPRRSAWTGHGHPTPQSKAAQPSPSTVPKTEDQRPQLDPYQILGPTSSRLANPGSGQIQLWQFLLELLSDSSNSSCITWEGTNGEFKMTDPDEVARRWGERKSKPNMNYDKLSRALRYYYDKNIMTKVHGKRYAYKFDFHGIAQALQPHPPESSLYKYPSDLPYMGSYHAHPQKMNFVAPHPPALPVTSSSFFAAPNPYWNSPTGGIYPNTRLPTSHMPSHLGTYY
# Procedure, shortened: as §1
# [5] = biological target: ELF1 (Homo sapiens, UniProt P32519 1-619); conditions: protein: recombinant; tags: N-terminal GST; dsDNA, one strand shown
# Procedure, shortened: as §1
# [6] = biological target: T5, EHF (Homo sapiens, UniProt Q9NZC4 1-300); conditions: protein: recombinant; tags: N-terminal GST; dsDNA, one strand shown
# T5 sequence: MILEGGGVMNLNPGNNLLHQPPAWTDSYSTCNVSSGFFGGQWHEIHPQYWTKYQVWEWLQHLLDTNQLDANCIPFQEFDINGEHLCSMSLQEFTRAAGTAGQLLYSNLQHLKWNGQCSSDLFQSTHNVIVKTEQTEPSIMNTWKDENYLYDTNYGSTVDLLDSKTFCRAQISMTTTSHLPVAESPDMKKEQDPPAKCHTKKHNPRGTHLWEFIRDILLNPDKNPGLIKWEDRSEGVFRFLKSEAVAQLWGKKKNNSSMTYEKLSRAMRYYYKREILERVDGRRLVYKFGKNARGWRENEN
# Procedure, shortened: as §1
# [7] = biological target: SPI1 (Homo sapiens, UniProt P17947 1-270); conditions: protein: recombinant; tags: N-terminal GST; dsDNA, one strand shown
# Procedure, shortened: as §1
# [8] = biological target: SPIB (Homo sapiens, UniProt Q01892 1-262); conditions: protein: recombinant; tags: N-terminal GST; dsDNA, one strand shown
# Procedure, shortened: as §1
# [9] = biological target: T6, ELK3 (Homo sapiens, UniProt P41970 1-407); conditions: protein: recombinant; tags: N-terminal GST; dsDNA, one strand shown
# T6 sequence: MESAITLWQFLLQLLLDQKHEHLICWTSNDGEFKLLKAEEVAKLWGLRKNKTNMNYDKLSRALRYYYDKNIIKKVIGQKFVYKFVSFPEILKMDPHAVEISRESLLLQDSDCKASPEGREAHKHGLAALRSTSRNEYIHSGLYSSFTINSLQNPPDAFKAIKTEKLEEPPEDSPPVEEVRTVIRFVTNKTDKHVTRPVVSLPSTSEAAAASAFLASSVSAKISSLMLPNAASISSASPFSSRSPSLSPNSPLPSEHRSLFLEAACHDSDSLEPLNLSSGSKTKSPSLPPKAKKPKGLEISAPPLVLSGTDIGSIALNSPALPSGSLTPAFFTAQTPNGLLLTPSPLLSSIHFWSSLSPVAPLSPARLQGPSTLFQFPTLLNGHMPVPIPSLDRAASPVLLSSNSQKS
# Procedure, shortened: as §1
# [10] = biological target: T7, FEV (Homo sapiens, UniProt Q99581 1-238); conditions: protein: recombinant; tags: N-terminal GST; dsDNA, one strand shown
# T7 sequence: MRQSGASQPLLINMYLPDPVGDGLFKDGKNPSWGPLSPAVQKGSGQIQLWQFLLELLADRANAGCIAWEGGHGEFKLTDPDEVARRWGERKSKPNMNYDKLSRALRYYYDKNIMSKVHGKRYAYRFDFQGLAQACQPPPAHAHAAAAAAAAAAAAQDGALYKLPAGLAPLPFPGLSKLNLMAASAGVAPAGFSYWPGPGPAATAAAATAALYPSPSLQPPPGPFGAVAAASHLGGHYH
# Procedure, shortened: as §1
# [11] = biological target: ETV5 (Homo sapiens, UniProt P41161 1-510); conditions: protein: recombinant; tags: N-terminal GST; dsDNA, one strand shown
# Procedure, shortened: as §1
# [12] = biological target: HSF1 (Homo sapiens, UniProt Q00613 1-529); conditions: protein: recombinant; tags: N-terminal GST; chain copies: 3; dsDNA, one strand shown
# Procedure, shortened: as §1
# [13] = biological target: T8, SPIC (Homo sapiens, UniProt Q8N5J4 1-248); conditions: protein: recombinant; tags: N-terminal GST; dsDNA, one strand shown
# T8 sequence: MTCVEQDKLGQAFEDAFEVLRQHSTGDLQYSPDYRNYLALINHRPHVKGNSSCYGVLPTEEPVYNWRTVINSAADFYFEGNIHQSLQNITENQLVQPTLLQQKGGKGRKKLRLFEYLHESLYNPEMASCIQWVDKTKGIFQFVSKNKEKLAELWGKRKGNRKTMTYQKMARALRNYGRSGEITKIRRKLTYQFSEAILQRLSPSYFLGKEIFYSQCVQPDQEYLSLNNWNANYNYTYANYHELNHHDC
# Procedure, shortened: as §1
# [14] = biological target: ELF4 (Homo sapiens, UniProt Q99607 1-663); conditions: protein: recombinant; tags: N-terminal GST; dsDNA, one strand shown
# Procedure, shortened: as §1
# [15] = biological target: T9, ELK4 (Homo sapiens, UniProt P28324-2 1-405); conditions: protein: recombinant; tags: N-terminal GST; dsDNA, one strand shown
# T9 sequence: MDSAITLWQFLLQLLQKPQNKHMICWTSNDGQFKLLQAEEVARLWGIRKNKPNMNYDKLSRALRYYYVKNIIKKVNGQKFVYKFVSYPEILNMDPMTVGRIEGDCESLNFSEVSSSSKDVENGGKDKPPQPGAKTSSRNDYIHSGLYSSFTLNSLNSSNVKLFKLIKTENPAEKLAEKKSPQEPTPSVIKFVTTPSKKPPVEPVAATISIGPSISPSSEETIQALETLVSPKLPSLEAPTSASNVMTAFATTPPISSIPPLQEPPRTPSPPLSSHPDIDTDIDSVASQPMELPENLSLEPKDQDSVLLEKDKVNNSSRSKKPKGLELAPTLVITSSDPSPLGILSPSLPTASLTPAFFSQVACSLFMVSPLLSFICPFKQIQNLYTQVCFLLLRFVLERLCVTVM
# Procedure, shortened: as §1
# [16] = biological target: T10, ETV2 (Homo sapiens, UniProt O00321 1-342); conditions: protein: recombinant; tags: N-terminal GST; dsDNA, one strand shown
# T10 sequence: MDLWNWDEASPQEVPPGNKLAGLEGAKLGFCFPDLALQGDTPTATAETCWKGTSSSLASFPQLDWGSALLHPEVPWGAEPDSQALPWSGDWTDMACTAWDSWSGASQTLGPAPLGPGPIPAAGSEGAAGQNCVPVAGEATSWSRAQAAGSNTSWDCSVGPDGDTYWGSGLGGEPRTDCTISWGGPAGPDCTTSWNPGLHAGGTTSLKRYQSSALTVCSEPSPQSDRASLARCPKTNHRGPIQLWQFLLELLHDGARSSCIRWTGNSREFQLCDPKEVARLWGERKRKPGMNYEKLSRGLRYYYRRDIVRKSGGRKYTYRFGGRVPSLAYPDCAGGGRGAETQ
# Procedure, shortened: as §1
# [17] = biological target: T11, ELF3 (Homo sapiens, UniProt P78545 1-371); conditions: protein: recombinant; tags: N-terminal GST; dsDNA, one strand shown
# T11 sequence: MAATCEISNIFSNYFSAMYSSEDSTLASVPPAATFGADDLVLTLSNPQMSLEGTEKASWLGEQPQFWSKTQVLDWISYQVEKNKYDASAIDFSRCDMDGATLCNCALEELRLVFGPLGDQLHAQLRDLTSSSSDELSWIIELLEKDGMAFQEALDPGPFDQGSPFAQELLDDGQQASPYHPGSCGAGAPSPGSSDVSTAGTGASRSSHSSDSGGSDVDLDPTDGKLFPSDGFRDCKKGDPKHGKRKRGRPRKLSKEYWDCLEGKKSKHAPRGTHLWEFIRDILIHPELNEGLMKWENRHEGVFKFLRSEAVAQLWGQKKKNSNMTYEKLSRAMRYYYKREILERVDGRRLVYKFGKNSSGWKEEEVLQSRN
# Procedure, shortened: as §1
# [18] = biological target: CRX (Homo sapiens, UniProt O43186 1-299); conditions: protein: recombinant; tags: N-terminal GST; dsDNA, one strand shown
# Procedure, shortened: as §1
# [19] = biological target: ETV1 (Homo sapiens, UniProt P50549 1-477); conditions: protein: recombinant; tags: N-terminal GST; dsDNA, one strand shown
# Procedure, shortened: as §1
# Chain of ELF4 (Q99607 whole entry): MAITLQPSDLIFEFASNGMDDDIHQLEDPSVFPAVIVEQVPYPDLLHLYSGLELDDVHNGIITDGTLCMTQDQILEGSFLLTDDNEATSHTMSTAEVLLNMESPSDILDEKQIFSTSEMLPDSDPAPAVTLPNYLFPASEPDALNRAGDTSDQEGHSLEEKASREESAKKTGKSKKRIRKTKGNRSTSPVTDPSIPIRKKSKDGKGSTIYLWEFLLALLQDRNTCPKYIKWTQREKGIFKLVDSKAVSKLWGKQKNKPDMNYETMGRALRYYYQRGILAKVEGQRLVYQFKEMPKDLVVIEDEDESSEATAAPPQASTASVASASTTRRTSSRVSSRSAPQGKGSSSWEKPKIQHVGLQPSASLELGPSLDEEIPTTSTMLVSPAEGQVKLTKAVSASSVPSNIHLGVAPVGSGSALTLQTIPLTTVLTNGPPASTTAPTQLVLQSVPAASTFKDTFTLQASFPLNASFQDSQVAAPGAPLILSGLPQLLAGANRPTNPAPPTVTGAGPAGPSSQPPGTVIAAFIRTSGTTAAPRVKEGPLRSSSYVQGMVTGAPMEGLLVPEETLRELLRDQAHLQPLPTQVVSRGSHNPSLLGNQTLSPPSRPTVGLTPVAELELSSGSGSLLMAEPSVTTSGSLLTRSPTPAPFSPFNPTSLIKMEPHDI
# Chain of CRX (O43186 whole entry): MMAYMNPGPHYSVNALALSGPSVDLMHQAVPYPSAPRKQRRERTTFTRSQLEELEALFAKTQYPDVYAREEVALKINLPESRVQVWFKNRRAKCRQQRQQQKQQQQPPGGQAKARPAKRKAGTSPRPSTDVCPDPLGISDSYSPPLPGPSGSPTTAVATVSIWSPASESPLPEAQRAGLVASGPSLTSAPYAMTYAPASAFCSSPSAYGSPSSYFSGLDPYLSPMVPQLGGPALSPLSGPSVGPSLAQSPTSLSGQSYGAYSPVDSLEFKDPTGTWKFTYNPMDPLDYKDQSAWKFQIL
# Chain of ELF1 (P32519 whole entry): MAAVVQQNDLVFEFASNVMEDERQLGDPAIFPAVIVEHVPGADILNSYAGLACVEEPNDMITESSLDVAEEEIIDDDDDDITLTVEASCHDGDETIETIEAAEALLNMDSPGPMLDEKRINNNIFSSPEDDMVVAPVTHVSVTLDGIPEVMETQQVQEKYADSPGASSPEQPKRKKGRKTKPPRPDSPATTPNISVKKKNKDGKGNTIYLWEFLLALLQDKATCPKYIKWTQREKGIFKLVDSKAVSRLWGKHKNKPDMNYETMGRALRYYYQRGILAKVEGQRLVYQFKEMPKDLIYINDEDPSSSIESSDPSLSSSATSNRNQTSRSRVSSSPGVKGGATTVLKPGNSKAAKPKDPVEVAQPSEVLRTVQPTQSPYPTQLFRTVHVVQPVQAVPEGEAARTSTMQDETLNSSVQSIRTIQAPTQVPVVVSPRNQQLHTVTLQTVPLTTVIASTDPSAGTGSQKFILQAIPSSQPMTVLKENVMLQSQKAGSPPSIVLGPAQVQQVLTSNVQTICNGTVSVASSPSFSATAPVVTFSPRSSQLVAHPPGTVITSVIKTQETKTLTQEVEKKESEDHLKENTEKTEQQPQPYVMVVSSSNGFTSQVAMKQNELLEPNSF
# Chain of ETV1 (P50549 whole entry): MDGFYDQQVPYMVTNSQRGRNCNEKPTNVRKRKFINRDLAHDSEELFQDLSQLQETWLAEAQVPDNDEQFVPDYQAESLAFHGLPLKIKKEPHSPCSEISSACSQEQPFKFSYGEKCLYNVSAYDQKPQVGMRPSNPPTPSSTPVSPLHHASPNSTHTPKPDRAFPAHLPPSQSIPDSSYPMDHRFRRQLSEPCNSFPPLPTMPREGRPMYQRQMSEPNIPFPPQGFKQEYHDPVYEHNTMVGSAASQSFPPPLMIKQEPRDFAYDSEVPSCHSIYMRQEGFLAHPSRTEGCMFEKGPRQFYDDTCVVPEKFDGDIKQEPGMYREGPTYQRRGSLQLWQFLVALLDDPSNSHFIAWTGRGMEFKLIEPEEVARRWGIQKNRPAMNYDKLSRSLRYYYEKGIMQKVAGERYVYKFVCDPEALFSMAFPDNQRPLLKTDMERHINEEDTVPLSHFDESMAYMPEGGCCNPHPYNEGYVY
# Chain of SPIB (Q01892 whole entry): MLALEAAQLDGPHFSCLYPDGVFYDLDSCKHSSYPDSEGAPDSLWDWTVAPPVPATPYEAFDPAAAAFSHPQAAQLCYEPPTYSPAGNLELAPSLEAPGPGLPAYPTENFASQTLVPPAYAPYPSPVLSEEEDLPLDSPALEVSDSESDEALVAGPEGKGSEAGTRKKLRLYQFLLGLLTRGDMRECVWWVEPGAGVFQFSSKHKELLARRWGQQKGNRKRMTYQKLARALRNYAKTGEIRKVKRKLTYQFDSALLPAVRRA
# Chain of HSF1 (Q00613 whole entry): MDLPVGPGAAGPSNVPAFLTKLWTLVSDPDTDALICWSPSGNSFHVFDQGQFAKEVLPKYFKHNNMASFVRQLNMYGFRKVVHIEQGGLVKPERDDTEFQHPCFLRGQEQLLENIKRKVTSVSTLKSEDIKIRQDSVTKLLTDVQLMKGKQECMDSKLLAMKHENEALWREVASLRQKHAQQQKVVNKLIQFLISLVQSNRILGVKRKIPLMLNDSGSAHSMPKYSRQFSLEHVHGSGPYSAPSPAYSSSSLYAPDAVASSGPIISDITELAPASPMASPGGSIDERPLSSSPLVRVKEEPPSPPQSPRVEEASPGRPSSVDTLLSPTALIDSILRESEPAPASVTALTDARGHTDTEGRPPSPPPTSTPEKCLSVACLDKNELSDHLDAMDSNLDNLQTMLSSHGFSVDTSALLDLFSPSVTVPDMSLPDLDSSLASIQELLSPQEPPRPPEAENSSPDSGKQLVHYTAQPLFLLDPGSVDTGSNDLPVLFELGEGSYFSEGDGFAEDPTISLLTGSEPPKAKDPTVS
# Chain of ETV5 (P41161 whole entry): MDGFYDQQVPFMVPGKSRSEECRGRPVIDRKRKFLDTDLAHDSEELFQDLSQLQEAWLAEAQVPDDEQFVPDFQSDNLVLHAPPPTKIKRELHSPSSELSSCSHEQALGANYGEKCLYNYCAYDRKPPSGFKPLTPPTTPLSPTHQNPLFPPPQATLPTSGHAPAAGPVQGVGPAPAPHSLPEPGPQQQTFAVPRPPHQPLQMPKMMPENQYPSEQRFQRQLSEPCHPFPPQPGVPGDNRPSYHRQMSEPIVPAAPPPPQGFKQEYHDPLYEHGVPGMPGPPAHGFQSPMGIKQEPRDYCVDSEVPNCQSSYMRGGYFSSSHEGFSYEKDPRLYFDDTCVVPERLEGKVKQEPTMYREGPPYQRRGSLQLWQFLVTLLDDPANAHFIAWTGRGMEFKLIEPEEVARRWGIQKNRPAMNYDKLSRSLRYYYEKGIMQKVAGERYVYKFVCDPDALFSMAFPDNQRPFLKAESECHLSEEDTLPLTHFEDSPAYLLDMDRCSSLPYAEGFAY
sequence,measurement,setting,value
CCTTCG,binding signal,[1],"1.31 fold enrichment (6-mer frequency, TF over GST control)"
same,binding signal,[2],"1.33 fold enrichment (6-mer frequency, TF over GST control)"
same,binding signal,[3],"1.35 fold enrichment (6-mer frequency, TF over GST control)"
same,binding signal,[4],"1.3 fold enrichment (6-mer frequency, TF over GST control)"
same,binding signal,[5],"1.33 fold enrichment (6-mer frequency, TF over GST control)"
same,binding signal,[6],"1.19 fold enrichment (6-mer frequency, TF over GST control)"
same,binding signal,[7],"1.32 fold enrichment (6-mer frequency, TF over GST control)"
same,binding signal,[8],"1.41 fold enrichment (6-mer frequency, TF over GST control)"
same,binding signal,[9],"1.65 fold enrichment (6-mer frequency, TF over GST control)"
same,binding signal,[10],"1.38 fold enrichment (6-mer frequency, TF over GST control)"
same,binding signal,[11],"1.3 fold enrichment (6-mer frequency, TF over GST control)"
same,binding signal,[12],"1.88 fold enrichment (6-mer frequency, TF over GST control)"
same,binding signal,[13],"1.31 fold enrichment (6-mer frequency, TF over GST control)"
same,binding signal,[14],"1.39 fold enrichment (6-mer frequency, TF over GST control)"
same,binding signal,[15],"1.34 fold enrichment (6-mer frequency, TF over GST control)"
same,binding signal,[16],"1.39 fold enrichment (6-mer frequency, TF over GST control)"
same,binding signal,[17],"1.28 fold enrichment (6-mer frequency, TF over GST control)"
same,binding signal,[18],"1.28 fold enrichment (6-mer frequency, TF over GST control)"
same,binding signal,[19],"1.5 fold enrichment (6-mer frequency, TF over GST control)"
